The list is not random: actives were taken first. Their share in the collection is about 10%.
hNpr1 antagonist – blocks ANP-stimulated signaling of human Npr1 receptor. P16066. HEK293 hNpr1 GloSensor cGMP, ANP-stimulated luminescence. Potency, µM (highest dose often 46.3 µM), for the others: top-dose activity change, negative = inhibition, usual class: inhibitors. hit rate 1.6% among 76,000. AID 1347048; calls by dose curve; also: nearly all actives have a fitted effect of over 60% in size
Target sequence (P16066 whole entry, looked up): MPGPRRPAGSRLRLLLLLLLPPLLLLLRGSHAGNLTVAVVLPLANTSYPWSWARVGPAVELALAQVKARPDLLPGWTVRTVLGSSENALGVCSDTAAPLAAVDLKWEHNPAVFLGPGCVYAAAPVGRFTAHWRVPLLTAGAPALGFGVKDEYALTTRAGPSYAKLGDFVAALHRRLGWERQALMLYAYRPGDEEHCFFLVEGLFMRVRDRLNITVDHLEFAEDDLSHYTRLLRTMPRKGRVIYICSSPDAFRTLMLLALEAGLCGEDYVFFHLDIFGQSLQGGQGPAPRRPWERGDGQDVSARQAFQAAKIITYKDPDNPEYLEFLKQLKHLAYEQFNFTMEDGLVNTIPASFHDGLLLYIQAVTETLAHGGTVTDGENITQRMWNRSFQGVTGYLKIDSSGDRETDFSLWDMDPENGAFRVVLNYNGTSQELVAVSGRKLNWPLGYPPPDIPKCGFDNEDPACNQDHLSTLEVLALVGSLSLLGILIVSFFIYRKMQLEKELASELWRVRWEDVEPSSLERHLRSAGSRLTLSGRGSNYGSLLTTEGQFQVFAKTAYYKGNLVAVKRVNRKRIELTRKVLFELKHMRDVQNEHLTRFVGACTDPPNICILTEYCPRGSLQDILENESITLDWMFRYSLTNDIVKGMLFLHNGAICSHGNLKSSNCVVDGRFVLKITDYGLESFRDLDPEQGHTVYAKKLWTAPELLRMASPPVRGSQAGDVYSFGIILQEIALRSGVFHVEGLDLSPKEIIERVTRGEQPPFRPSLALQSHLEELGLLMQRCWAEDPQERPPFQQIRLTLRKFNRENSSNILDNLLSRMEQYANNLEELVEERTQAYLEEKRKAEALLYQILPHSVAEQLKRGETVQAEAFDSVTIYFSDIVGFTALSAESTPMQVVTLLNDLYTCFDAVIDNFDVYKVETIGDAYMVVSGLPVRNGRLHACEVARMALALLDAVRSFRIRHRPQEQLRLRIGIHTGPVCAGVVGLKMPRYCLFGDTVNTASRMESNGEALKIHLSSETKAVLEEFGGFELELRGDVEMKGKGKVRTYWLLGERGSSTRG
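HEK293 cells stably expressing human Npr1 and cGMP GloSensor pGS-40F, loaded 2 h with 2% GloSensor reagent, given compound 30 min at room temperature. Luminescence read before and 20 min after 0.1 nM hNppA.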
HEK cytotox – cytotoxic compounds in HEK 293 cells; HEK 293 viability, ATP luminescence (CellTiter-Glo), 48-72 h; hit rate 6.6% among 94,000; Potency, µM (highest dose often 115 µM), inactives show at the top dose activity change, negative = cytotoxicity, usual class: inhibitors; also: nearly all actives have a fitted effect of over 60% in size
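Luminescence from cellular ATP, measured with CellTiter-Glo, indicates HEK 293 viability. Cells plated at 250 cells/well are treated with compound for 48 or 72 hr at 37 degree Celsius before reagent addition.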
GPT2 inhibitor – GPT2 alanine aminotransferase inhibition | Q8TD30 | Recombinant GPT2, coupled pyruvate oxidase/HRP Amplex Red fluorescence | Potency, µM (doses to about 57.7 µM), inactives show at the top dose activity change, negative = inhibition, usual class: inhibitors | hit rate 0.25% among 100,000 | AID 1671188; also: nearly all actives have a fitted effect of over 60% in size
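Inhibition is scored from Amplex Red fluorescence generated when pyruvate oxidase and HRP act on pyruvate released by GPT2. Reactions contain 10ng/uL enzyme, 250uM a-KG and 2mM L-alanine and run 30 min at room temperature.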
FLuc inh – Photinus pyralis luciferase inhibition. P08659. purified P. pyralis luciferase, luminescence, biochemical. Potency, µM (series often up to 115 µM), hits mostly inhibitors. hit rate 2.5% among 76,000. AID 1347043; also: nearly all actives have a fitted effect of over 65% in size
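FLuc 10nM, D-luciferin 10uM, ATP 10uM, Mg acetate 10mM, Tris acetate pH 7.5, Tween/BSA; cpd qHTS; enzyme added last; CCD luminescence.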
NIH3T3 tox – NIH 3T3 cell cytotoxicity. Potency, µM (series often up to 96.7 µM), for inactives: top-dose activity change, negative = cytotoxicity, usual class: inhibitors. NIH 3T3 viability, CellTiter-Glo ATP luminescence, 48-72 h. hit rate 4.3% among 94,000; also: nearly all actives have a fitted effect of over 55% in size
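Cytotoxicity was measured by CellTiter-Glo ATP luminescence after 48 or 72 h compound exposure at 37 °C. Mouse NIH 3T3 fibroblasts were seeded at 400 cells/well and dosed by 23 nL pin transfer.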
An asterisk follows results filed as active; [ ] = remark or other dose. Unless noted, calls follow the shape of the dose curve; as a rule, active = well fitted curve in the direction sought with a large enough effect; inconclusive = small, poorly fitted or top-dose-only effect, or another doubt; inactive = no such curve, though single readings can be large; an effect the other way counts as inactive or inconclusive. % is scaled to controls: 0 for no effect and ±100 for the full control effect; potency is read from the fitted curve at half-maximal effect.

How did COc1ccccc1C(=O)N1CCC(C(=O)N2CCC(c3ccccc3)CC2)CC1 do in these assays?
HEK cytotox: inconclusive; GPT2 inhibitor: 3%; NIH3T3 tox: inconclusive

What do the screens show for `CC(C)C[C@@H]1N[C@H](C(=O)N2CCCC2)Cc2cn(Cc3nccn3C)c3cccc1c23`?
hNpr1 antagonist: 2%[70.6 µM]; HEK cytotox: inconclusive; GPT2 inhibitor: 2%[88.5 µM]; FLuc inh: inactive; NIH3T3 tox: -27%[174 µM]

Results for COc1ccc(CN2CC(N(C)c3ccccc3C)C2)cc1 ?
HEK cytotox: inconclusive; GPT2 inhibitor: inactive; NIH3T3 tox: 79µM*

What do the screens show for `COCCCn1c(C)cnc1C1CCN(C(=O)Nc2ccc3c(c2)OCCO3)C1` (stereo not given)?
hNpr1 antagonist: 2%; HEK cytotox: -7%; GPT2 inhibitor: -8%; FLuc inh: 45µM*; NIH3T3 tox: inactive

What do the screens show for `O=C1CC2(CCN(C(=O)C3CCN(C(=O)C4CCCC4)CC3)CC2)Oc2ccccc2N1`?
HEK cytotox: inconclusive; GPT2 inhibitor: -15%; NIH3T3 tox: -1%

What do the screens show for `O=C(Nc1ccc(Cl)cc1)NC1CCN(c2nccc(Nc3ccccc3F)n2)CC1`?
HEK cytotox: 35µM*; GPT2 inhibitor: -1%; NIH3T3 tox: 40µM*

How did CCC(=O)c1c(O)cc(O)cc1O do in these assays?
GPT2 inhibitor: 5µM*

How did Cc1ccc(NC(=O)Cn2ccn3nc(-c4ccccc4)c(CO)c3c2=O)c(C)c1 do in these assays?
hNpr1 antagonist: -11%; HEK cytotox: 45µM*; GPT2 inhibitor: -2%; FLuc inh: inactive; NIH3T3 tox: inconclusive

Results for COc1ccc(Cl)cc1S(=O)(=O)N1CCC(OC2CCN(C)CC2)CC1 ?
hNpr1 antagonist: 0%; HEK cytotox: inconclusive; GPT2 inhibitor: -10%; FLuc inh: inactive; NIH3T3 tox: -26%

Results for Cc1nn(-c2ccc(C(C)C)cc2)c(C)c1[C@@H]1C=C[C@@H](NC(=O)NCc2ccccc2)C1 ?
hNpr1 antagonist: 7.1µM*; HEK cytotox: 25µM*; GPT2 inhibitor: inactive; FLuc inh: inconclusive; NIH3T3 tox: 25µM*

How did COc1ccccc1-c1ccc2c(C(=O)N3CCOCC3)nn(C)c2n1 do in these assays?
HEK cytotox: -3%[172 µM]; GPT2 inhibitor: inactive; NIH3T3 tox: -19%[138 µM]

How did Cc1cccc(C)c1OC1CN(c2cc(C3CC(O)C3)nc(N)n2)C1 (stereo not given) do in these assays?
hNpr1 antagonist: -7%; HEK cytotox: 35µM*; GPT2 inhibitor: 4%; FLuc inh: inactive; NIH3T3 tox: -21%

How did CN1CCC2(C1)CN(CC1CCOCC1)c1ccc(C(=O)NCc3ccccc3)cc12 (stereo not given) do in these assays?
hNpr1 antagonist: 3%[70.6 µM]; HEK cytotox: inconclusive; GPT2 inhibitor: 0%[88.5 µM]; FLuc inh: inactive; NIH3T3 tox: inconclusive

Results for CC1(COc2cccnc2)COc2ccc(C(=O)NCc3cnccn3)cc2N1 (stereo not given) ?
hNpr1 antagonist: -2%[70.6 µM]; HEK cytotox: inconclusive; GPT2 inhibitor: inactive; FLuc inh: inactive; NIH3T3 tox: -15%[138 µM]

Results for COc1ccc2[nH]cc(CCNC(=O)CCC3CCN(C(=O)c4ccc(C)cc4)CC3)c2c1 ?
hNpr1 antagonist: -17%; HEK cytotox: inconclusive; GPT2 inhibitor: inactive; FLuc inh: inactive; NIH3T3 tox: inconclusive

What do the screens show for `COc1ccc(OC)c(NC(=O)C2CCN(c3cnc4nccnc4c3)CC2)c1`?
hNpr1 antagonist: -3%; HEK cytotox: 40µM*; GPT2 inhibitor: -6%; FLuc inh: inactive; NIH3T3 tox: inconclusive

What do the screens show for `O=C(c1scc2c1OCCO2)N1CCC2(CC1)c1ccccc1CC2O` (stereo not given)?
hNpr1 antagonist: 3%; HEK cytotox: -28%; GPT2 inhibitor: -2%[11.5 µM]; FLuc inh: inactive; NIH3T3 tox: -15%

What do the screens show for `CSc1ccc(-c2cccc(C(=O)NCCN[S+](=O)([O-])c3c(C)noc3C)c2)cc1`?
HEK cytotox: inconclusive; GPT2 inhibitor: -11%; NIH3T3 tox: inconclusive

Results for CCn1nccc1C(=O)N1CCC2(CC1)CC(OCCOC)CCO2 (stereo not given) ?
hNpr1 antagonist: -3%; HEK cytotox: 5%; GPT2 inhibitor: inactive; FLuc inh: inactive; NIH3T3 tox: -4%
